# From PubChem BioAssay (NCATS)
# “And” between values parts separate entries of the source, which are not always exact repeats. Equal values may be shown once. Records with an inconclusive call do not appear. A number with no mark means an inactive call. The source made the active and inactive calls. Unless noted, calls follow the shape of the dose curve; as a rule, active = well fitted curve in the direction sought with a large enough effect; inconclusive = small, poorly fitted or top-dose-only effect, or another doubt; inactive = no such curve, though single readings can be large; an effect the other way counts as inactive or inconclusive.
# Columns and labels:
# [1] = target: Retinoic acid receptor RXR-alpha (Homo sapiens) (UniProt P19793); experiment: qHTS assay for small molecule antagonists of retinoid X receptor alpha signaling (AID 588546; active = well fitted inhibition curve with a large enough effect in the signal ratio, with a control signal flat, not every such curve was filed as active; the % refers to the signal ratio;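 also: cells stimulated with 9-cis-retinoic acid as agonist; % is scaled to controls: 0 for no effect and ±100 for the full control effect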); settings: HEK293T RXRa-UAS-bla, beta-lactamase ratio, antagonist mode
# Outline: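 Beta-lactamase reporter inhibition, read as CCF4 fluorescence ratio (ex 405, em 460/530 nm) after 2 h at RT. HEK293T UAS-bla cells, 2500/well, were stimulated with 9-cis-RA at 500 or 100 nM final alongside test compound for 18 h at 37 C.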
# [2] = target: Thyroid hormone receptor beta (Homo sapiens) (UniProt P10828); experiment: qHTS assay for small molecule antagonists of thyroid hormone receptor beta signaling (AID 588547; active = well fitted inhibition curve with a large enough effect in the signal ratio, with a control signal flat, not every such curve was filed as active; the % refers to the signal ratio;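 also: cells stimulated with 0.4 nM T3 agonist during compound exposure; % is scaled to controls: 0 for no effect and ±100 for the full control effect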); settings: TR-UAS-bla HEK293, beta-lactamase ratio, antagonist mode, 18 h
# Outline: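 TR-UAS-bla GripTite HEK293 cells in 2% charcoal/dextran FBS medium were preincubated 4 h at 37 C, given compound (0.59 nM to 92 uM) plus 0.4 nM T3 (final) for 18 h, then CCF4 for 2 h at RT; Hill fit gave IC50.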
# [3] = target: Luciferin 4-monooxygenase (Photinus pyralis) (UniProt P08659); experiment: Biochemical firefly luciferase enzyme assay for NPC (AID 624030);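 also: purified P. pyralis luciferase at 10 nM with luciferin and ATP substrate; 0% = DMSO and -100% = full luciferase inhibition by PTC124 control; nearly all actives have a fitted effect of over 70% in size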; settings: purified P. pyralis luciferase, luminescence, 5 min; series mostly up to 58.6 µM
# Outline: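 Counter-screen for direct inhibition of the luciferase enzyme by approved-drug library compounds, run at 10 nM enzyme in 50 mM Tris acetate (final). Luminescence was read within 5 min of enzyme-buffer addition and normalized to PTC124 versus DMSO (0%).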
# [4] = qHTS assay for small molecule agonists of the antioxidant response element (ARE) signaling pathway (AID 651741; active = well fitted activation curve with a large enough effect in the signal ratio; the % refers to the signal ratio; also: potency is read from the fitted curve at half-maximal effect; as to activation: % of control where 0% means no effect); settings: HepG2 ARE-bla reporter, beta-lactamase FRET ratio, 16 h; series mostly up to 96 µM
# Outline: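 ARE-bla HepG2 cells (beta-lactamase reporter under ARE control) were plated at 2,000 cells/well, preincubated 5 h at 37 C/5% CO2, then treated with DMSO-dissolved compounds for 16 h at 37 C; LiveBLAzer B/G FRET substrate added, fluorescence read after 2 h at room temperature.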
# [5] = qHTS assay for small molecule activators of the p53 signaling pathway (AID 651743; active = well fitted activation curve with a large enough effect in the signal ratio, not every such curve was filed as active; the % refers to the signal ratio; also: % of control where 0% means no effect); settings: HCT-116 p53RE-bla, beta-lactamase FRET ratio, 16 h; activation: stronger effect = higher value
# Outline: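 p53RE-bla HCT-116 cells with a stably integrated beta-lactamase reporter under p53 response elements were plated, rested 5 hours at 37 C/5% CO2, then exposed to compounds in DMSO for 16 hours at 37 C. LiveBLAzer B/G FRET substrate was read after 2 hours at room temperature.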
# [6] = target: Voltage-gated inwardly rectifying potassium channel KCNH2 (Homo sapiens) (UniProt Q12809); experiment: qHTS Assay for Small Molecule Inhibitors of the Human hERG Channel Activity (AID 588834); settings: U2OS BacMam hERG, FluxOR thallium flux fluorescence; series mostly up to 46.1 µM;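 also: lower thallium flux fluorescence means stronger hERG block; nearly all actives have a fitted effect of over 50% in size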; also: potency is read from the fitted curve at half-maximal effect
# Outline: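 Concentration-response qHTS measuring drop in thallium-sensitive dye signal. U2OS cells carrying BacMam hERG; compound exposure ~10 min, then stimulation buffer and 2 min read at 1 sec intervals.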
# [7] = S16 Schwann cell viability assay (CellTiter-Glo assay) (AID 624031); settings: S16 rat Schwann cells viability, 24 h; series mostly up to 57.5 µM;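 also: native untransfected S16 rat Schwann cells; cellular ATP luminescence as a viability measure; plate controls were DMSO-treated cells for no effect and cell-free wells for full effect; nearly all actives have a fitted effect of over 70% in size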
# Outline: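 Concentration-effect curves come from CellTiter-Glo luminescence of S16 rat Schwann cells after 24 h compound exposure. Each reading was normalized to DMSO wells (0%) and wells without cells, and curves were ranked by r2 and response magnitude.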
# [8] = S16 Schwann cell PMP22 intronic element firefly luciferase assay (AID 624032); settings: S16 rat Schwann cells, PMP22 element FLuc, 24 h; series mostly up to 57.5 µM;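 also: plate controls were DMSO for no effect and PTC124 positive control mean for full effect; nearly all actives have a fitted effect of over 30% in size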
# Outline: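 Rat S16 Schwann cells stably carrying a PMP22 intronic element-driven Fluc reporter were seeded overnight, then exposed to compounds for 24 h at 37 °C. Luminescence was normalized to PTC124 (positive control) and DMSO (0% activity).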
# Voltage-gated inwardly rectifying potassium channel KCNH2 (Homo sapiens), sequence (Q12809 whole entry, looked up): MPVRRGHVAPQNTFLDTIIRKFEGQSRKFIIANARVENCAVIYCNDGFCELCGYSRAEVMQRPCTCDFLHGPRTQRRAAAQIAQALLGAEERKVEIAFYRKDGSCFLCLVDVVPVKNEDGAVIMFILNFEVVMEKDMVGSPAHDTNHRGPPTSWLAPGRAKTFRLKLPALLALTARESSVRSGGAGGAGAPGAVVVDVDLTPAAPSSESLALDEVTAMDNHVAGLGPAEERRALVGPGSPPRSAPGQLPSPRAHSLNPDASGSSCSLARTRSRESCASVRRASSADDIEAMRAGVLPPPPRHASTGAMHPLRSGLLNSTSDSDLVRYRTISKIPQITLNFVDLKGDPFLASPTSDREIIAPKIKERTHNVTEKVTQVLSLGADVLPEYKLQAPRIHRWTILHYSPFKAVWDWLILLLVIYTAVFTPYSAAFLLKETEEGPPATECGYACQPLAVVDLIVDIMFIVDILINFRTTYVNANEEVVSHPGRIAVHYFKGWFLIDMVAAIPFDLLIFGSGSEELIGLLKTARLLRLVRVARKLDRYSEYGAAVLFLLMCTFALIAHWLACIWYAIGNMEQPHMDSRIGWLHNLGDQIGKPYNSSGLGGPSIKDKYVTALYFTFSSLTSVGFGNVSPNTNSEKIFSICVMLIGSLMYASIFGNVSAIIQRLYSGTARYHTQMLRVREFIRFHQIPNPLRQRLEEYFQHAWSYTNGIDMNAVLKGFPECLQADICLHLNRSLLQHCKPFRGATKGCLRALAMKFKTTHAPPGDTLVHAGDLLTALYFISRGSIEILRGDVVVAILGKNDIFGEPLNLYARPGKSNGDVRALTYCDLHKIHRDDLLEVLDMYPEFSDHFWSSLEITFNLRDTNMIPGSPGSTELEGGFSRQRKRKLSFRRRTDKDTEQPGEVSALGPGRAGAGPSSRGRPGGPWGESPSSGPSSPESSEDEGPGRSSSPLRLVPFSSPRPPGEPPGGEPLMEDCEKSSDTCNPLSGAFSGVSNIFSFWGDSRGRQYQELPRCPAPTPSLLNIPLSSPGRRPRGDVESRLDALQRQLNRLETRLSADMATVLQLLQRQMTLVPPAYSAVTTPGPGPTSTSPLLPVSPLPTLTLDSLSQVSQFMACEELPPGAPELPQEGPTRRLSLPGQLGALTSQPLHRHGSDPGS
# Retinoic acid receptor RXR-alpha (Homo sapiens), sequence (P19793 whole entry, looked up): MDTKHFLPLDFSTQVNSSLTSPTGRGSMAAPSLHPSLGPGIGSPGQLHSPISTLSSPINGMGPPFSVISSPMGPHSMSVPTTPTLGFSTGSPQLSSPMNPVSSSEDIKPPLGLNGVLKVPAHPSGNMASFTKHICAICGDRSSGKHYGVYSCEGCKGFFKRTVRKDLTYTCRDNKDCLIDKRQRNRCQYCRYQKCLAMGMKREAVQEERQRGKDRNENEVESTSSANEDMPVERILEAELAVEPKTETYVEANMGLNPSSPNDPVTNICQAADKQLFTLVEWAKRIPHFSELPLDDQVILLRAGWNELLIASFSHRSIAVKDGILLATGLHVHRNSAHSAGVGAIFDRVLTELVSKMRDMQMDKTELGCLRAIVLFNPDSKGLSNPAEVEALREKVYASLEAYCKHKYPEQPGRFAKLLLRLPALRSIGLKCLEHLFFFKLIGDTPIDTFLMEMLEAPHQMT
# Luciferin 4-monooxygenase (Photinus pyralis), sequence (P08659 whole entry, looked up): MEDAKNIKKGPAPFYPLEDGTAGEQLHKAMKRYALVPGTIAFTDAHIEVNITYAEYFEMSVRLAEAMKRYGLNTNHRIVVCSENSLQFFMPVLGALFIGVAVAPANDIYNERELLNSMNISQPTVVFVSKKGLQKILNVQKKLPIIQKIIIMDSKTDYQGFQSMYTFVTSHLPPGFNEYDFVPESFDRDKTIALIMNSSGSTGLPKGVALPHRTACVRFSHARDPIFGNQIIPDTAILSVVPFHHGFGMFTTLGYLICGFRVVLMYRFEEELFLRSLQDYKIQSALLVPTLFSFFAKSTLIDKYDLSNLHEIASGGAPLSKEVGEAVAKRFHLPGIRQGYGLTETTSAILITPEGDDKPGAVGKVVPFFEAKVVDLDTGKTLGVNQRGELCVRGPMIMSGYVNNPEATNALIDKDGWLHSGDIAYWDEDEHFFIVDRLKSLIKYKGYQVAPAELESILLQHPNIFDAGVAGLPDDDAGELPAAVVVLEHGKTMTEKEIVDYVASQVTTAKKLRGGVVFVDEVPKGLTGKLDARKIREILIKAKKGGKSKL
# Thyroid hormone receptor beta (Homo sapiens), sequence (P10828 whole entry, looked up): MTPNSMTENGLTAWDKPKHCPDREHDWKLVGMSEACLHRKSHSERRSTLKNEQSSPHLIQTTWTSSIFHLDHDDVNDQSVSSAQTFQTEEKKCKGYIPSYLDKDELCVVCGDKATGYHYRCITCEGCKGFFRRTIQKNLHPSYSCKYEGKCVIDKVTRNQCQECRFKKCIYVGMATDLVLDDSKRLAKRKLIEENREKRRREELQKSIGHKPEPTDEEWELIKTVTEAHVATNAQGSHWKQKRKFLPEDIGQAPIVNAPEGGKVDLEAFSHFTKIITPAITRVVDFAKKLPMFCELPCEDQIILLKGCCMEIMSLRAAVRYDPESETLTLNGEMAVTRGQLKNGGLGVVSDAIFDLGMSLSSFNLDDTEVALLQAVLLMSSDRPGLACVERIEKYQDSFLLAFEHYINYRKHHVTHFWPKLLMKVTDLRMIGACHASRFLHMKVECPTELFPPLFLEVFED
Structure (SMILES),max response [1],activity change % (negative = inhibition) [2],Potency [3],Potency [4],activation [5],Potency [6],Potency [7],Potency [8]
O=[N+]([O-])c1cc([N+](=O)[O-])c2ccccc2c1,12.9%,-11.2%,inactive,5.96 µM (active),-0.898%,,,
CCO/N=C(\CC)C1=C(O)CC(c2c(C)cc(C)cc2C)CC1=O (centres undefined),-5.84%,5.1%,,,0.237%,,,
O=C(O)CCCOc1ccc(Cl)cc1Cl,-3.54%,12.5%,,,3.34%,,,
O=[N+]([O-])c1c(Cl)c(Cl)cc(Cl)c1Cl,6.87%,-0.964%,inactive,,-1.29%,inactive,,
Nc1ccc(Sc2ccc(N)cc2)cc1,1.16% and 6.78%,-2.35% and -11.2%,,,,inactive,,
O=C(O)COc1nc(Cl)c(Cl)cc1Cl,6.2%,3.94%,inactive,,1.93%,,,
C1CCC(NC2CCCCC2)CC1,9.08% and 2.51% and 3.48%,-2.7% and -4.6% and 5.65%,inactive,inactive,-5.71% and -0.896% and -1.09%,inactive,inactive,inactive
CN(C)[C@@H]1C(=O)C(C(N)=O)=C(O)[C@@]2(O)C(=O)C3=C(O)c4c(O)cccc4[C@@](C)(O)[C@H]3[C@H](O)[C@@H]12,-9.03% and -41.7% and -15.3%,2.86% and -5.16% and -23.7%,inactive,,,inactive,inactive,inactive
Nc1c(Cl)c(Cl)c(Cl)c(Cl)c1Cl,-8.48%,17.1%,inactive,,,,,
O=C(O)COc1ccccc1,-9.5%,-9.48%,inactive,inactive,-8.89%,inactive,inactive,inactive
CN(C)NC(=O)CCC(=O)O,-0.551% and 8.99%,-3.38%,,inactive,0.825% and -3.72%,inactive,,
CCCN(CCC)c1c([N+](=O)[O-])cc(S(N)(=O)=O)cc1[N+](=O)[O-],2.44%,0.13%,inactive,61.1 µM (active),,,,
O=C(O)c1cc(Oc2ccc(C(F)(F)F)cc2Cl)ccc1[N+](=O)[O-],-9.38%,-21.5%,inactive,inactive,,,,
O=C(O)C(Cl)Cl,4.75% and -13.6%,0.759% and 14.6%,inactive,inactive,,inactive,inactive,inactive
c1cc2ccc3cccc4ccc(c1)c2c34,0.282% and -8.73%,8.95%,inactive,,4.51% and 2.05%,inactive,,
CCOP(=O)(NC(C)C)Oc1ccc(SC)c(C)c1 (centres undefined),-12.2% and -3.23%,,inactive,,-4.79% and -0.487%,inactive,,
Cc1cc(O)ccc1Cl,-4.22%,1.27%,inactive,,-0.548%,inactive,inactive,inactive
COc1ccc(C(c2ccc(OC)cc2)C(Cl)(Cl)Cl)cc1,-30.1% and -25%,0.506% and -1.09% and 26%,inactive,33.5 µM (active) and 61.1 µM (active),2.38% and 0.818%,10 µM (active) and 22.4 µM (active),,
C=CCC1=C(C)C(OC(=O)C2C(C=C(C)C)C2(C)C)CC1=O (centres undefined),-8.71% and -26.3%,-24.8% and -17.8%,inactive,,1.22%,,,
CCOCCOC(C)=O,11%,9.89%,inactive,inactive,-0.566%,inactive,,
O=S(=O)(O)C(F)(F)C(F)(F)C(F)(F)C(F)(F)C(F)(F)C(F)(F)C(F)(F)C(F)(F)F,-2.01% and 4.02%,-0.756%,,inactive,-2.58% and 0.715%,,,
CS(=O)(=O)c1ccc(C(=O)C2C(=O)CCCC2=O)c([N+](=O)[O-])c1,0.528%,9.38%,inactive,54.5 µM (active),-1.94%,,,
